NS1 inh: inhibitors of influenza NS1 protein function; AID 2326; Potency, µM (series often up to 46.1 µM), inactives show at the top dose activity, positive = more growth; actives 0.4% (n = 270,000); calls by dose curve; note: potency is the fitted concentration of half-maximal effect; actives are rising curves; nearly all actives have a fitted effect of over 50% in size
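Growth recovery, yeast-based: influenza A NS1 expressed in S. cerevisiae causes slow growth, and suppressors are detected by OD600. The parent strain without NS1 is used as positive control.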
Sm TGR block: S. mansoni TGR enzyme inhibition | Q962Y6 | purified TGR, DTNB reduction, TNB absorbance 405 nm | Potency, µM (doses to about 114 µM), inactives show top-dose activity change, negative = inhibition, most hits filed as inhibitors | actives 3% (n = 360,000); note: potency is the fitted concentration of half-maximal effect; % is set by controls: 0 for no effect and ±100 for the full control effect; nearly all actives have a fitted effect of over 60% in size
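Kinetic colorimetric format: TGR-catalysed, NADPH-driven DTNB reduction monitored via TNB absorbance. Enzyme dispensed at 20 nM; compound exposure 15 min at room temperature before reaction start.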
Shiga toxin inh: inhibitors of Shiga toxin in Vero cells. Vero cells, Shiga toxin protein synthesis inhibition reporter. inhibition, % at 38.7 µM. actives 9.2% (n = 290,000). AID 2315; in the data active = inhibition mostly above about 28%, no sharp cut-off; inactive = mostly below about 43%; note: 0% is about no effect
CHX counter: affects cycloheximide protein synthesis inhibition readout, counter-screen; cell reporter, cycloheximide protein synthesis inhibition counterscreen; max response, %; actives 12% (n = 300,000); in the data active = max response mostly above about 13%, no sharp cut-off; inactive = mostly below about 14%; note: read at 38.3 µM for the half of the compounds with a filed dose; 0% is about no effect
Pf growth 96h: P. falciparum growth inhibition at 96 hour, primary screen for plastid delayed-death inhibitors; Potency, µM (titrated, usually from 28.7 µM), for the others: at the top dose activity change, negative = inhibition, hits mostly inhibitors; P. falciparum luciferase reporter growth, 96 h; actives 6.9% (n = 320,000); AID 504834; note: potency is the fitted concentration of half-maximal effect; % is set by controls: 0 for no effect and ±100 for the full control effect
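Two parasite generations (96 h, 37 C, 5% CO2) of compound exposure in infected erythrocytes (0.05% parasitemia, 2% hematocrit). Luciferase-reporter P. falciparum; decreased luminescence indicates inhibited growth, aimed at apicoplast-acting delayed death.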
Pf growth 48h: inhibits P. falciparum growth in the first generation, 48 h; P. falciparum luciferase growth in erythrocytes, 48 h; Potency, µM (doses to about 28.7 µM), for inactives: at the top dose activity change, negative = inhibition, hits mostly inhibitors; actives 5.9% (n = 310,000); AID 504832; note: potency is the fitted concentration of half-maximal effect; % is set by controls: 0 for no effect and ±100 for the full control effect
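Growth was read as firefly luciferase luminescence after a 48 h, 37 C, 5% CO2 exposure of compounds to reporter-bearing P. falciparum cultures (0.1% parasitemia, 2% hematocrit final) in Albumax-supplemented RPMI 1640.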
The depositor's hits bear a star; i = inactive; ? = inconclusive; · = no result given; + = active, no number. Only some compounds are listed: those with a hit (about 21% of all), similar ones and a draw of the others. Unless noted, calls come from the whole dose curve; as a rule, active = well fitted curve in the direction sought with a large enough effect; inconclusive = small, poorly fitted or top-dose-only effect, or another doubt; inactive = no such curve, though single readings can be large; an effect the other way counts as inactive or inconclusive.

SMILES | NS1 inh | Sm TGR block | Shiga toxin inh | CHX counter | Pf growth 96h | Pf growth 48h
COc1cccc2cc(C(=O)Nc3ccccc3C)/c(=N/O)oc12 | -3% | 3% | 89* | 28* | 130% | 6%
Cc1ccc(C(=O)Nc2cccc3cccnc23)cc1C | -25% | -6% | · | 29* | 30% | 55%
c1c2c(cc3sc(N4CCOCC4)nc13)OCCO2 | -4% | 1% | 48 | 14* | ? | -5%
O=C(Nc1ccc(Cl)c(C(F)(F)F)c1)C(Cc1ccccc1)NS(=O)(=O)c1ccc(Br)s1 (stereo not drawn) | · | 9% | · | · | · | ·
O=C(CN1C(=O)/C(=C\c2ccccc2Br)Oc2ccccc21)NCCCN1CCOCC1 | -1% | -9% | -3 | -5 | 2.3µM* | -4%
COc1ccccc1-c1nnc2n1N=C(c1c(OC)cccc1OC)CS2 | · | · | -6 | 2 | · | ·
O=C1c2ccccc2C(=O)c2cc(NC(=O)C3CC3)ccc21 | 0% | -32% | 33* | 20* | ? | 256%
Cc1c(Cl)cccc1NC(=O)Nc1ccn(C)n1 | -8% | -12% | 45 | 10 | ? | 19%
Cc1cnccc1CN(C)Cc1nc(Cc2ccccc2Cl)no1 | 4% | -6% | -16 | 12 | -25% | 9.3µM*
CC(=O)Nc1ccc(S(=O)(=O)N/N=C/c2ccc(C)s2)cc1 | 13% | 0% | 73* | 48* | 80% | 147%
NC(=O)NOCc1cccc(Cl)c1 | 6% | · | -5 | 12 | 17% | 4%
CCOc1cccc2c1OC(c1cc(OC)c(OC)c(OC)c1)N1N=C(c3ccc(C)o3)CC21 (stereo not drawn) | -7% | 45µM* | 21 | 39* | -47% | -42%
N/C(=N\OC(=O)C1CCCCC1)c1cccc([N+](=O)[O-])c1 | -15% | -15% | 106* | 66* | 50% | 51%
Cc1cccc(NC(=O)C2COc3ccccc3O2)c1 (stereo not drawn) | -5% | 3% | 72* | 43* | 77% | 44%
Cc1ccc(C(=O)CCC(=O)OCc2nnc(-c3ccccc3)o2)cc1 | · | -11% | · | · | 20% | 31%
C=C(C)Cn1c(=O)c2c(nc3n2CCN3c2ccc(F)cc2)n(C)c1=O | · | -11% | · | · | · | ·
COc1ccc(CNC(=O)C2CCCCN2S(=O)(=O)c2ccc(F)cc2)cc1 (stereo not drawn) | · | -4% | · | · | · | ·
CCOc1ccc(S(=O)(=O)N2CCCC(C(=O)NCc3ccccc3)C2)cc1 (stereo not drawn) | -1% | 4% | -15 | -2 | 37% | 13%
O=C(NCc1ccccn1)Nc1ccc(F)cc1F | 5% | 1% | 8 | 9 | 57% | 51%
CC(=O)c1cnc(N(C)C)s1 | 0% | -5% | -4 | -1 | 13µM* | 1%
COc1ccc(NS(=O)(=O)c2cc(NC(=O)c3ccc(=O)[nH]n3)ccc2C)cc1 | · | -10% | · | · | ? | ?
Nc1ccccc1-c1nnc2n1CCCCC2 | 8% | 43% | -4 | 5 | 34% | 25%
COc1ccc(S(=O)(=O)N(CC(=O)Nc2ccc(S(=O)(=O)N3CCOCC3)cc2)Cc2ccc(F)cc2)cc1 | 16% | 2% | -9 | -2 | ? | 15µM*
CN(CC(=O)Nc1ccc(F)cc1)C(=O)c1ccc(N2C(=O)CCC2=O)cc1 | · | 0% | · | · | 24% | 21%
COC(=O)c1ccccc1NC(=O)CSc1nnc(-c2ccc(C)cc2)o1 | 0% | -2% | 55* | 33* | ? | 272%
CC1CCN(CCCOc2ccc(OCc3ccccc3)cc2)CC1 | -11% | 3% | 81* | 24* | ? | 22%
O=C1[C@H]2CCC=C[C@H]2[C@H](c2cccc(Br)c2)N1Cc1ccccc1 | · | · | i | -2 | · | ·
Cn1c(N2CCCC2)nc2c1c(=O)[nH]c(=O)n2C | ? | -2% | -10 | -1 | ? | -6%
CCOc1cc(CNC(=O)C(NS(=O)(=O)c2cccs2)C(C)C)cc(OCC)c1OCC (stereo not drawn) | · | 2% | · | · | · | ·

Source: PubChem
